TSHR antagonist: human thyrotropin receptor antagonism; P16473; TSHR-expressing cells, TSH-stimulated cAMP HTRF, 2 h; active compounds read low; activity change, negative = inhibition, % at 11.5 µM; actives 0.2% (n = 330,000);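 active = activity change below a set negative limit, meaning inhibition stronger than a set level, cut at about -70% in these data; inconclusive = activity change between two set negative limits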; also: % is scaled to controls: 0 for no effect and ±100 for the full control effect
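Freshly harvested TSHR cells receive pin-tooled compound, then EC80 TSH at 4nM final. After 2 hours at 37 deg C, antibody in lysis buffer and cAMP-d2 are added; 30 minutes at ambient temperature precede the HTRF read.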
VDR inhibitor: vitamin D3 receptor (human) inhibition | P11473 | VDR-SRC2-3 peptide fluorescence polarization, 2 h | Potency, µM, for inactives: max response, negative = inhibition, hits mostly inhibitors | actives 0.93% (n = 400,000) | AID 504847; also: potency is read from the fitted curve at half-maximal effect; % is scaled to controls: 0 for no effect and ±100 for the full control effect
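Compounds are added to VDR with labelled SRC2-3 coactivator peptide and held 2 h at room temperature. Inhibition of the VDR–peptide interaction is then read as a change in fluorescence polarization.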
Vif-A3F inh: blocks the Vif interaction with APOBEC3F | Potency, µM (top dose mostly 46.1 µM), for the others: at the highest dose activity, negative = active | AID 602313 | HeLa A3F-eYFP + Vif (tagged APOBEC3F with the HIV-1 protein that degrades it), YFP fluorescence increase | actives 0.2% (n = 390,000); also: potency is read from the fitted curve at half-maximal effect; % of control where 0% means no effect; nearly all actives have a fitted effect of over 65% in size
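HeLa cells stably expressing Vif plus C-terminally eYFP-tagged A3F were seeded, incubated overnight at 37 deg C, dosed with compound, incubated overnight again at 37 deg C. Yellow fluorescence (Ex 488/Em 500-530) reported blocked Vif-mediated A3F-eYFP degradation.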
PLK1 PBD block: inhibitors of human PLK1 polo-box domain binding | P53350 | Plk1 PBD binding of FITC phosphopeptide, fluorescence polarization | Potency, µM, for the others: max response, negative = inhibition, usual class: inhibitors | actives 2.8% (n = 360,000); also: potency is read from the fitted curve at half-maximal effect; series mostly up to about 57 µM; % is scaled to controls: 0 for no effect and ±100 for the full control effect; nearly all actives have a fitted effect of over 65% in size
Vif-A3G inh: inhibitors of Vif-APOBEC3G interaction. AID 602310. actives 0.076% (n = 410,000). HeLa A3G-eYFP + Vif (tagged APOBEC3G with the HIV-1 protein that degrades it), YFP fluorescence, overnight. Q9HC16. Potency, µM (titrated, usually from 46.1 µM), for the others: at the highest dose activity, negative = active, usual class: inhibitors; also: potency is read from the fitted curve at half-maximal effect; % is scaled to controls: 0 for no effect and ±100 for the full control effect; nearly all actives have a fitted effect of over 60% in size
Target sequence (Q9HC16 whole entry, looked up): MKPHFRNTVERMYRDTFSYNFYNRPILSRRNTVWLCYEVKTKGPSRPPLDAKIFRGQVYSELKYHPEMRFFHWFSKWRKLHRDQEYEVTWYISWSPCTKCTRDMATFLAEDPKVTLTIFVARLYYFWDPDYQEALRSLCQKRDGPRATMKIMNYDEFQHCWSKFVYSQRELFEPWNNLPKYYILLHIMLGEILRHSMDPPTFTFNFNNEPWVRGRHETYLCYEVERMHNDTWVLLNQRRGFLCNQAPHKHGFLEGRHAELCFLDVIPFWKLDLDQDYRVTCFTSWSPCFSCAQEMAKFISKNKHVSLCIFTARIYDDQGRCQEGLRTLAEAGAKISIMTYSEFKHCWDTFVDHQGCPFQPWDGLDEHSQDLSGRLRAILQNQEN
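HeLa cells stably expressing Vif and C-terminally eYFP-tagged A3G, seeded overnight at 37 deg C, then exposed to compound by pintool overnight at 37 deg C. Rise in yellow fluorescence (Ex 488/Em 500-530, Acumen) marks blocked Vif-driven A3G degradation.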
Starred values were filed as active, the others as inactive; ? = inconclusive; . = no result shown. Compounds with a hit are over-represented: about 3.1% of the library has one in this group of screens. Unless noted, calls follow the shape of the dose curve; as a rule, active = well fitted curve in the direction sought with a large enough effect; inconclusive = small, poorly fitted or top-dose-only effect, or another doubt; inactive = no such curve, though single readings can be large; an effect the other way counts as inactive or inconclusive.

SMILES | TSHR antagonist | VDR inhibitor | Vif-A3F inh | PLK1 PBD block | Vif-A3G inh
CCCCCCCC1=CC2=C(Cl)C(=O)C(C)(OC(C)=O)C(=O)C2=CO1 (configuration not stated) | . | 50.1µM* | . | . | .
CCOc1cccc(C(=O)NC(=S)Nc2ccc(N3CCCC3)cc2)c1 | -9.2 | 7.4% | 2.3% | -13.7% | -1.5%
CC(C)C1C(=O)N(S(C)(=O)=O)[C@H]2CCN(C(=O)/C=C/CN3CCCCC3)[C@@H]12 (some centres not stated) | . | -1.8% | . | . | .
CC(NC(=O)COc1ccc([N+](=O)[O-])cc1)c1ccccc1 (configuration not stated) | -7.6 | -14.4% | -8.6% | 11.9µM* | 0.1%
Cc1ccccc1C(=O)Nc1cccc(N)c1 | 6.1 | 6.7% | 5.6% | -1.3% | -0.9%
COc1ccc(/C=C/C(=O)c2ccncc2)c2ccccc12 | -1.3 | 25.1µM* | -21.2% | 5.5% | -15.2%
O=C(O)c1cc(N2N=C(C(F)(F)F)/C(=C/C=C/c3ccco3)C2=O)ccc1Cl | 50.2 | ? | -5.3% | 0.532µM* | -0.9%
Cc1nnc(SCC(=O)Nc2ccc(Br)cc2)[nH]c1=O | . | 2.8% | 8.0% | . | 2.5%
CSc1ccc(OC2CCCCC2NS(=O)(=O)c2ccccc2)cc1 (configuration not stated) | -8.7 | -22.3% | 3.8% | 23.8µM* | 1.7%
COc1cc2c(cc1OC)/C(=C/c1ccc(N(C)C)cc1)C=C2 | . | . | . | . | 2.2%
CCCCCCCCCCCCCC[N+](C)(C)Cc1ccccc1 | . | 0.8% | . | . | -6.8%
CCc1sc(-c2cc3cccc(OC)c3oc2=O)nc1-c1ccccc1 | . | 1.4% | . | . | -6.5%
Cc1ccc(NC(=O)CN(C)C(=O)CSc2ccccc2F)cc1 | -7.4 | -4.2% | 8.5% | 21.2µM* | 2.6%
NC(=O)c1ccccc1NC(=O)CS(=O)(=O)Cc1ccccc1 | 26.0 | 10.3% | 2.7% | 23.8µM* | 1.2%
Cc1ccc2oc(-c3cc(NC(=O)c4cccs4)cc(C)c3O)nc2c1 | . | 8.3% | 1.1% | . | -0.9%
CCOC(=O)CC(NC(=O)c1cc2cc(Cl)ccc2oc1=O)c1ccc(C)cc1 (configuration not stated) | . | 7.2% | -0.4% | . | 0.4%
C[C@@H]1CC[C@@]2(OC1)OC1CC3C4CC=C5CC(O)CCC5(C)C4CCC3(C)C1[C@@H]2C (some centres not stated) | . | -1.7% | . | . | .
COc1ccc(NC(=O)N2CCC3(CC2)CCN(S(C)(=O)=O)CC3)cc1 | . | 2.9% | . | . | .
O=C(COc1ncnc2ccccc12)NCc1ccc2c(c1)OCO2 | 3.9 | 19.2% | 5.8% | -2.4% | 0.2%
O=[N+]([O-])c1cc(C(F)(F)F)cc([N+](=O)[O-])c1NN=C1CCCCC1 | -1.0 | 50.1µM* | -8.2% | ? | -9.1%
Cc1c(C(=O)N2CCCCC2)c(S(=O)(=O)NCc2ccccc2Cl)c(C)n1C | -1.8 | ? | 5.6% | 26.7µM* | 0.6%
NC(=O)C1CCN(c2nc(-c3cccc4sc5ccccc5c34)cs2)CC1 | -17.0 | . | . | . | .
Cc1cc(N2CC(C)OC(C)C2)nc2ccccc12 (configuration not stated) | 9.9 | ? | -8.7% | 26.7µM* | -0.2%
COc1cccc(N2CCN(c3ncnc4c3cnn4-c3ccc(C)cc3C)CC2)c1 | -93.2* | -2.2% | -1.9% | 4.7% | ?
CCCCCCCCCCCCCCCCOCC(CO)OC(C)=O (configuration not stated) | . | 3.2% | . | . | .
Cc1cc(C)c(S(C)(=O)=O)c(Oc2ccccc2C)n1 | 9.6 | -12.9% | -3.8% | 21.2µM* | 1.5%
Cc1cn2c(=O)c3ccccc3nc2n2c(=O)c3ccccc3nc12 | . | 2.3% | . | . | .
S=c1nc(-c2ccc(Br)cc2)[nH]c2ccccc12 | -1.0 | ? | -2.1% | 11.9µM* | 1.8%
Cc1nc(-c2ccc(S(=O)(=O)Nc3ccc(C#N)cc3)cc2)co1 | . | 7.2% | 7.2% | . | -0.8%

From PubChem
